# An excerpt weighted towards active compounds, which were near 3.5% of everything screened.
# TEAD-YAP block: TEAD-YAP interaction inhibition; AID 1259422; 1.4% of 640,000 active; inhibition, % at 9.12 µM; HEK-TIYL cells, TEAD-Gal4/YAP UAS-luciferase luminescence; in the data active = inhibition above about 32%;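 note: 0% = median of test compound wells and 100% = reference inhibitor wells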
# GPR151 activ: activates the human receptor GPR151; PathHunter beta-arrestin GPR151 cells, luminescence; Q8TDV0; activation, % at 11.2 µM; 1% of 650,000 active; in the data active = activation above about 4.9%;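 note: 0% = median of compound wells and 100% = cells with positive control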
# MITF inh: inhibitors of human MITF | O75030 | AlphaScreen MITF homodimerization, bead proximity signal | AID 1259374 | 0.91% of 650,000 active | inhibition, % at 2.6 µM; in the data active = inhibition above about 50%;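 note: 0% = vehicle wells with protein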
# FBW7 activator: human FBW7 E3 ligase activation, primary screen. Q969H0. AlphaScreen FBW7–phospho-cyclin E peptide binding, activator screen. normalized activity (activation), % at 26.1 µM. 0.13% of 650,000 active. AID 1259310; in the data active = normalized activity above about 1.9%;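 note: purified mutant Fbw7 with reduced substrate affinity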
# Target sequence (Q969H0 whole entry, looked up): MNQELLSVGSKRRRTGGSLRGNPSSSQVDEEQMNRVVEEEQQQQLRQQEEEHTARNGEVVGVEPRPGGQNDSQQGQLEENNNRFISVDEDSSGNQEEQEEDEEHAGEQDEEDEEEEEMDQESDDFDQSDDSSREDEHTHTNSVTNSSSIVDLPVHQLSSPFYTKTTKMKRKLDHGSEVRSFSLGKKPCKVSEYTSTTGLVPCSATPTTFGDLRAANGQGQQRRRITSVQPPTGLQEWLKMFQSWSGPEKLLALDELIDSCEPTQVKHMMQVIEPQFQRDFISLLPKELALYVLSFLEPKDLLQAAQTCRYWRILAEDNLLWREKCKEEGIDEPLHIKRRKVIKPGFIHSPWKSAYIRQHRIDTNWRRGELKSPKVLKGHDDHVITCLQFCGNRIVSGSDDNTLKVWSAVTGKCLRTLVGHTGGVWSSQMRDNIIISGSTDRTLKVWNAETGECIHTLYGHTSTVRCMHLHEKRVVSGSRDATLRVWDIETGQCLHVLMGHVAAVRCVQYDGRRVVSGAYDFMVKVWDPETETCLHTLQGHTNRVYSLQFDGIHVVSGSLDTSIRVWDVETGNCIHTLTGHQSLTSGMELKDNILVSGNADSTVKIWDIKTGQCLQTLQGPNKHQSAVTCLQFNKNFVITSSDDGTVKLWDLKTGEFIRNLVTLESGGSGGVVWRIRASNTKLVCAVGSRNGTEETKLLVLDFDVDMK
# GPR151 conf act: human GPR151 activation, confirmation screen; shares compounds with GPR151 activ; GPR151 PathHunter beta-arrestin cells, luminescence, 90 min; % of EA-reagent control over plate median; activation, % at 11.2 µM; 6,700 tested, under 10 active; AID 1508609;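 active = mean percent activation across replicates above the confirmation screen cutoff of 4.91%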
# GPR119 counter: GPR119 activation, counter-screen for GPR151 activators | shares compounds with GPR151 activ | GPR119 PathHunter beta-arrestin cells, luminescence, 90 min; 0 = compound-well median, 100 = enzyme-acceptor control | activation, % at 11.2 µM | 0.3% of 6,700 active | AID 1508611;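 active = mean percent activation in the counterscreen above 29.09%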;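 note: counterscreen on off-target GPR119 to flag nonselective hits from the GPR151 activator screen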
# An asterisk follows results filed as active; / = no result given; ! = repeats disagree.
SMILES,TEAD-YAP block,GPR151 activ,MITF inh,FBW7 activator,GPR151 conf act,GPR119 counter
Cc1c(O)ccc(C(=O)CN2CCN(c3ccccc3)CC2)c1O,-1,0,8,0,/,/
CC(=O)c1ccc2ccccc2c1OC(=O)c1ccc(Br)o1,3,6.3*,0,0,-1,-15
Cc1[nH]c2ccccc2c1C(=O)CN1CCN(S(=O)(=O)c2cccs2)CC1,4,-1,6,0,/,/
O=C1NN(c2ccc(F)cc2)C(=O)/C1=C\c1cccc(Cl)c1Cl,-4,5.4*,-13,0,2,3
CCOc1cc(OCC)c(C=O)cc1Br,0,6.3*,5,0,-2,-10
COc1ccc(Cl)cc1NC(=O)CCn1nc(C)c(C)c1C,-15,0,4,0,/,/
C#CCOc1cc(Br)c(C=O)cc1OCC,3,1,2,0,/,/
O=C(CCC1CCN(C(=O)C2=CCCCC2)CC1)Nc1ccccc1,1,5.3*,-3,0,0,-5
Cc1cc(NCc2ccccc2)nc(Nc2ccc3ncccc3c2)n1,13,3,-1,0,/,/
CC(C)[C@@H]1NC(=O)[C@@H]2C[C@H](NCc3cn(C)nc3-c3ccccc3)CN2C1=O,-6,13*,-4,0,4,14
Cc1cc(C(=O)NN2CCOCC2)c(C)o1,3,7.6*,8,0,0,7
COc1ccccc1CN[C@H]1C[C@H]2C(=O)N[C@H](CO)C(=O)N2C1,-5,0,17,0,/,/
COC(=O)c1c(C)oc2ccc(OCC=C(C)C)cc12,6,0,14,0,/,/
S=C(NCc1ccco1)N1CCN(C2CCCCC2)CC1,-4,6.1*,0,0,-1,-4
CCOC(=O)c1ccc(NS(=O)(=O)c2ccc(OC)c(Cl)c2)cc1,11,-1,13,0,/,/
Cc1cccc(NC(=O)CCCN2C(=O)c3ccccc3C2=O)c1,6,-2,-6,1,/,/
c1cncc(-c2nc(-c3ccncc3)cc(N3CCCCC3)n2)c1,16,5.2*,13,0,-1,-8
Nc1nnnn1/N=C/C=C/c1cccc([N+](=O)[O-])c1,1,1,23,1,/,/
Cc1ccc(N(C(=O)c2ccccc2F)C2C=CS(=O)(=O)C2)cc1Cl (stereo not given),-1,0,-4,0,/,/
CC(=O)N1CCc2cc(NS(=O)(=O)c3ccc4ccccc4c3)ccc21,-5,5.0*,8,0,1,3
Cc1ccc(NC(=O)c2cnn3c(C(F)(F)F)cc(-c4ccco4)nc23)cc1,-5,0,4,0,/,/
COc1ccc(C)cc1S(=O)(=O)NC1CCCCC1C (stereo not given),-6,2,-5,0,/,/
Cc1cc(Nc2ccc(Oc3ccccc3)cc2)nc(Nc2cccnc2)n1,-8,-1,12,0,/,/
O=S(=O)(Nc1nccs1)c1ccc(NC(=S)Nc2ccccc2)cc1,3,1,-8,0,/,/
O=C(O)c1ccc(NS(=O)(=O)/C=C/c2ccccc2)cc1,-1,7.0*,15,0,-1,-9
SMILES,TEAD-YAP block,GPR151 activ,MITF inh,FBW7 activator,GPR151 conf act,GPR119 counter
Cc1nc(CN(C)Cc2ccc(C(=O)NCc3ccccc3Cl)c(=O)[nH]2)cs1,-15,5.2*,4,0,0,3
Cn1nnn(CN2CCc3ccccc3C2)c1=S,-8,0,-3,0,/,/
C=C(C)CN1C(=O)NC(CC)(C2CCN(Cc3ccc(OC)c(OC)c3)CC2)C1=O (stereo not given),-4,0,9,0,/,/
COc1ccccc1OCC(=O)Nc1nc(-c2cccs2)c(NC(C)=O)s1,11,14*,3,0,1,11
CN(Cc1cscn1)Cc1ccc(C(=O)NCc2cccs2)c(=O)[nH]1,9,-1,10,-1,/,/
O=C(C[n+]1cccc(Br)c1)c1cccs1,0,7.8*,-13,1,-1,-6
Cc1c(O)ccc(C(=O)CN2CCN(c3ccccc3F)CC2)c1O,3,5.0*,-1,0,1,1
COCCNCc1nc2c(c(=O)n(C)c(=O)n2C)n1Cc1ccccc1Cl,-4,5.1*,-4,0,0,15
O=S(=O)(c1cccc(-c2nnc(SCCOc3ccccc3)o2)c1)N1CCOCC1,1,6.5*,10,0,0,9
COc1ccc(COC(=O)C2=C(C)NC3=C(C(=O)CC(C)(C)C3)C2c2ccc(OC)cc2)cc1 (stereo not given),3,1,-7,0,/,/
Cc1ccc(S(=O)(=O)Nc2ccc3c(c2)C(=O)NC3=O)c(C)c1,4,0,15,0,/,/
COc1nn(C)cc1C(=O)NCC(=O)Nc1ccc2c(c1)Cc1ccccc1-2,4,9.5*,8,0,1,9
CCCCC(=O)Nc1nn2c(-c3cccc(C)c3)nnc2s1,5,2,2,0,/,/
COc1cccc(-c2ocnc2C(=O)Nc2ccc3nc(C)ccc3c2)c1,-14,-1,24,0,/,/
O=C(Nc1ccc(Br)cn1)c1ccc(N2CCCCC2)c([N+](=O)[O-])c1,-59,6.5*,-4,0,2,9
Cc1nc2c(-c3ccccc3)c(C)nn2c(C)c1CCC(=O)NCCN1CCOCC1,1,7.6*,-4,0,-1,-7
O=C(O)c1cccc(NS(=O)(=O)/C=C/c2ccccc2)c1,10,-1,11,0,/,/
CCOC(=O)C1=C(C)N(c2ccccc2)C(=O)NC1c1ccccc1F (stereo not given),-6,-1,-1,0,/,/
N#CC1=C(N)OC(c2ccccc2)=C(n2cnc([N+](=O)[O-])n2)C1c1ccccc1 (stereo not given),3,2,-7,0,/,/
N#Cc1ccc(CSc2nnc(-c3cccc(S(=O)(=O)N4CCCCC4)c3)o2)cc1,-3,8.7*,0,0,1,-7
COc1ccc(COC(=O)C2=C(C)NC3=C(C(=O)CCC3)C2c2ccc(OC)c(O)c2)cc1 (stereo not given),0,5.0*!,11,1,1,3
Cc1ccccc1CN1CCN2C(=O)[C@H](CCCCN)NC(=O)[C@H]2C1,-8,0,5,0,/,/
CSc1cccc(NC(=O)CCC(=O)N2CCSc3ccccc32)c1,-1,17*,3,0,0,-7
CC(O)CNc1nc2ccccc2n1CC(=O)N1CCc2ccccc21 (stereo not given),6,10.0*,0,0,-1,9
